In PubChem BioAssay (NCI):
Values joined by “and” are separate entries in the source; they are usually repeats but may differ in a detail not shown here. Equal entries are not always repeated. The panel holds about 83,000 compounds, 20% with a hit somewhere; the sample as a whole holds those more often.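 Cells were grown in 96-well plates and exposed to the test compound at a single concentration for 48 hours; results are reported as percent growth, with values below 10 considered active.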 Unmarked numbers belong to inactive results. Active and inactive are the calls of the source.

Tested on: HL-60(TB) leukemia
Assay: NCI-60 one-dose screen, 48 h (100 = growth as untreated, 0 = no growth, -100 = all killed)
Conditions: 10 µM unless noted

Row | SMILES | growth
1 | CCCCOc1nc2ccccc2cc1/C=C/c1cc(/C=C/c2cc3ccccc3nc2OCCCC)n(-c2ccccc2)n1 | 97.5%
2 | C/C(=N\NC(=O)c1ccncc1)c1ccccc1O | 5.87% (active) and 2.85% (active)
3 | CC(=O)CC(c1ccc([N+](=O)[O-])cc1)c1c(O)c2ccccc2oc1=O (centres undefined) | 97%
4 | COc1ccc(/C=C/C(=O)/C=C(/C=C/c2ccc(OC)c(OC)c2)OB(F)F)cc1OC | 19.7%
5 | O=C(c1ccccc1)c1cc2ccccc2oc1=O | 64.6%
6 | COc1cc2nc(-c3ccc(C(F)(F)F)cc3)cc(OCCCN3CCC(O)CC3)c2cc1OC | 27.3%
7 | CCCCNc1ccc(C#N)c(OCCN(CC)CC)c1 | 88.8%
8 | O=C(NC[C@H](O)CN1CCc2ccccc2C1)c1cc(NC2COC2)ncn1 | 119%
9 | O=C(Nc1ccc(Cl)c(Cl)c1)Nc1ccccc1O | 61.6%
10 | OCCSc1ccc(Cl)cc1 | 131% and 90.3%
11 | NC(N)=Nc1ccc(S(=O)(=O)O)cc1 | 108%
12 | CC1(c2ccccc2)NC(=O)N(CC(=O)Nc2cccc(I)c2)C1=O (centres undefined) | 84.2%
13 | COc1cc(C)c(C2C(C#N)=C(N)Oc3n[nH]c(-c4cccs4)c32)cc1C(C)C (centres undefined) | 66.2%
14 | O=S(=O)(c1ccccc1)n1cc2c(c1)-c1nc(Nc3ncccn3)sc1CC2 | 66.2%
15 | O=C1NN(C(=O)c2ccc(Cl)cc2)C(c2ccccc2)=N/C1=C\c1ccc(F)cc1 | -3.45% (active)
16 | N=C(N)c1ccc(-c2ccc(-c3cc(Cl)cc(Cl)c3)o2)o1 | -64% (active)
17 | C/C(=N\NC(=O)c1ccccc1O)c1cccc(/C(C)=N/NC(=O)c2ccccc2O)n1 | 6.42% (active)
18 | Nc1ccccc1SC(CC(=O)c1ccccc1)c1c(Cl)cccc1Cl (centres undefined) | 54.8%
19 | OC(CNC1CCCC1)Cn1c2ccccc2c2ccccc21 (centres undefined) | -47.3% (active)
20 | C=CCn1c(SCC(=O)NCc2cc(C)c(O)c(C)c2)nc2ccc(Cl)cc2c1=O | 94.4%

Row | SMILES | growth
21 | CCOC(=O)c1c[nH]c2cc(OCC3CC3)c(OCC3CC3)cc2c1=O | 104%
22 | CCN(CC)C(=S)SC(SC(=S)N(CC)CC)C(=O)c1nnn(-c2ccc([N+](=O)[O-])cc2)c1C | 82.4%
23 | O=C(Nc1ccccc1)Nc1cccc(-n2cc(-c3ccncc3)c(-c3ccc(O)c(Cl)c3)n2)c1 | 37.5%
24 | c1ccc2c(c1)CCN(NCCN1CCCC1)C2 | 96.9%
25 | Nc1n[nH]c2ccc([C@H]3[C@@H]4C5CCC(C5)[C@@H]4c4c(ccc5[nH]ncc45)N3S(=O)(=O)C3CC3)cc12 (some centres undefined) | -19.6% (active)
26 | COc1cc(-c2cc(=O)oc3cc(O)ccc23)c(OC)c2c1OCO2 | 103%
27 | NC1=NC(c2ccccc2)C2=C(N1)/C(=C/c1ccccc1)CCC2 (centres undefined) | 80.7%
28 | CC1(C)CC2=C3C=C[C@@H]4[C@@]5(C)CCC(=O)C(C)(C)[C@@H]5CC[C@@]4(C)[C@]3(C)CC[C@@]2(C(=O)O)CC1=O | 66.8%
29 | CC(=O)CC(=O)OC/C=C(/C)CCC=C(C)C | 124%
30 | CCOC(=O)CC[C@H](NC(=O)c1ccc(NC)c2ccccc12)C(=O)OCC | 105%
31 | COc1cccc(-c2nc3sccn3c2-c2ccnc(NCCCNS(=O)(=O)c3ccc(C(F)(F)F)cc3)c2)c1 | 47.8%
32 | COc1ccc(CC(C#N)c2cc3ccccc3[nH]2)cc1 (centres undefined) | 97.5%
33 | C=C(C)[C@@H]1CC[C@]2(C(N)=O)CC[C@]3(C)[C@H](CC[C@@H]4[C@@]5(C)C/C(=C/c6cccnc6)C(=O)C(C)(C)[C@@H]5CC[C@]43C)[C@@H]12 | 3.16% [100 µM] (active)
34 | CCCCCCCCCCCCc1ccc([N+](CC)(CC)CC)cc1 | -10.9% (active)
35 | CCNC(=O)Nc1ccc(-c2nc3c(c(N4CCOC[C@@H]4C)n2)CCN(C2COC2)C3)cc1 | 82.6% and 44.4%
36 | C=C(C)[C@@H]1CC[C@]2(C(=O)NCCNCCN)CC[C@]3(C)[C@H](CC[C@@H]4[C@@]5(C)C/C(=C/c6ccncc6)C(=O)C(C)(C)[C@@H]5CC[C@]43C)[C@@H]12 | 74.1%
37 | O=C1c2ccccc2C(=O)N1OCc1ccccc1 | 94.2%
38 | O=C(c1ccccc1)c1ccc(Cl)c([N+](=O)[O-])c1 | 40.8%
39 | O=C1N[C@@H]2NC(=[N+]3CCOCC3)N[C@@H]2N1 | 98%
